# Results filed as inconclusive are left out. Unmarked numbers belong to inactive results. Active and inactive are the calls of the source. The call rests on the fitted dose curve; in most records, active means well fitted inhibition curve with a large enough effect; inconclusive means small, poorly fitted or top-dose-only effect; inactive means flat fitted curve, though single readings scatter. Where a SMILES comes first, the peptide text is derived from it. Bridges are numbered along the chain shown (N, C = ends). [ ]: non-standard residue; d: D form. NMeY = CN[CH](Cc1ccc(O)cc1)C(=O)O
# Target: Phospholipid hydroperoxide glutathione peroxidase GPX4 (Homo sapiens) (UniProt P36969)
# Test: Primary qHTS Assay for Inhibitors of Recombinant Selenoprotein Glutathione Peroxidase 4 (GPX4) (AID 1845192); further: nearly all actives have a fitted effect of over 65% in size
# Details: recombinant GPX4, GR-coupled NADPH fluorescence, 15 min; series mostly up to 50 µM; activity change, negative = inhibition: at the top concentration
# Outline: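 GR-coupled readout: 100 nM GR, 1 mM GSH, 0.5 mM NADPH; NADPH fluorescence (ex 340/em 450 nm) read at t=0 and after 15 min RT. GPX4 200 nM, preincubated 30 min with compound; substrate 0.5 mM CHP.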
# On the % scale 0 is the no-effect control and ±100 the full control effect; potency means the concentration at half of the fitted maximal effect.
# Chain of Phospholipid hydroperoxide glutathione peroxidase GPX4 (Homo sapiens) (P36969 whole entry, looked up): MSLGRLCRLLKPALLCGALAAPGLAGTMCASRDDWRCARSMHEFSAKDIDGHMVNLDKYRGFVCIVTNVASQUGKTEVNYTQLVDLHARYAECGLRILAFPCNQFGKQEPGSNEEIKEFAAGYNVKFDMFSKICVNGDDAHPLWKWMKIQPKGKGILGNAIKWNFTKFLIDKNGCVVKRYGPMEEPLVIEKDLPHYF
Compound,"activity change, negative = inhibition",outcome,Potency
COC(C(=O)N1Cc2[nH]nc(NC(=O)c3ccc(N4CCN(C)CC4)cc3)c2C1)c1ccccc1 (stereo unspecified),1.71%,,
CC1OC(O[C@H]2CC[C@@]3(C)C(CC[C@]4(C)C3CC=C3C5CC(C)(C)CC[C@]5(C(=O)OC5OC(CO)C(OC6OC(COC7OCC(O)C(O)C7O)C(O)C(O)C6O)C(O)C5O)CC[C@]34C)C2(C)C)C(O)C(O)C1OC1OCC(OC2OCC(O)C(O)C2O)C(O)C1O (stereo partly specified),-7.3% [at 9.73 µM],,
COc1ccc(CNC(=O)c2cc(-c3cncc(C)c3)ncc2-c2nccs2)nc1OC,8.5%,,
CC(=O)SCC(=O)c1ccc(NS(=O)(=O)c2ccc(OCCCN(C)C)cc2)nc1,-16%,,
N=c1nc2n(cc1F)C1OC(CO)C(O)C1O2 (stereo unspecified),-1.14%,,
Cc1ccc(C(=O)N(CCCN)C(c2nc3cc(Cl)ccc3c(=O)n2Cc2ccccc2)C(C)C)cc1 (stereo unspecified),-14.3%,,
OC[C@H]1O[C@@H](OCCc2ccccc2)[C@H](O[C@@H]2OC[C@](O)(CO)[C@H]2O)[C@@H](O)[C@@H]1O,,inactive [at 27.8 µM],
Cc1ccc(NC(=O)c2ccc(CN3CC[C@H](N(C)C)C3)c(C(F)(F)F)c2)cc1Nc1nccc(-c2cncnc2)n1,1.09% [at 27.8 µM],,
COc1cc(O)c([C@@H](CC(=O)N2CC(C)CC(C)C2)c2ccc3c(c2)OCO3)c(OC)c1 (stereo partly specified),-20.7%,,
O=C(Nc1ccc(S(=O)(=O)Nc2nccs2)cc1)C(c1ccccc1)c1ccccc1,-15.1%,,
CC1CCN(C(=O)CC#N)CC1N(C)c1ncnc2[nH]ccc12 (stereo unspecified),-6.09%,,
CN(C)C(=O)NC1CCC(CCN2CCN(c3cccc(Cl)c3Cl)CC2)CC1 (stereo unspecified),,,inactive
CCC(C)C1NC(=O)C2CCCN2C(=O)C(NC(C)=O)C(C)OC(=O)C(Cc2ccc(OC)cc2)N(C)C(=O)C2CCCN2C(=O)C(C(C)C)NC1=O (stereo unspecified) (Ac-TPIVP[NMeY](Me); ester 1-C; configuration not given here),-6.29% [at 15.3 µM],,
COc1cccc2cc3c(c(O[C@@H]4O[C@H](CO[C@@H]5O[C@H](CO)[C@@H](O)[C@H](O)[C@H]5O)[C@@H](O)[C@H](O)[C@H]4O)c12)C(C)OC3=O (stereo partly specified),,,9.88 µM (active)
CC(C)(F)C[C@@H](N[C@@H](c1ccc(-c2ccc(S(C)(=O)=O)cc2)cc1)C(F)(F)F)C(=O)NC1(C#N)CC1,-2.21%,,
C[C@@H]1CCC2C(C)(C)[C@H](O)CC[C@]2(C)[C@@]12Cc1c(O)cc3c(c1O2)CN([C@@H](CCC(=O)O)C(=O)O)C3=O (stereo partly specified),-5.5% [at 27.8 µM],,

Compound,"activity change, negative = inhibition",outcome,Potency
C=C[C@]1(C)C=C2CCC3C(C)(CCC[C@@]3(C)C(=O)O)C2CC1 (stereo partly specified),-4.63% [at 27.8 µM],,
CC(=O)N[C@@H](CCCCN)C(=O)N(C)[C@@H](CC(C)C)C(=O)N[C@H](C(=O)N(C)[C@@H](Cc1ccccc1)C(=O)N[C@H](Cc1ccccc1)C(N)=O)C(C)C,,inactive [at 4.52 µM],
CC(NC(=O)CCc1nc2ccccc2c(=O)[nH]1)c1ccccc1 (stereo unspecified),,inactive,
COC1=CC(=O)CC(C)C12Oc1cc(OC)cc(O)c1C2=O (stereo unspecified),-17%,,
CC(=O)OC12COC1CC(O)C1(C)C(=O)C(O)C3=C(C)C(OC(=O)C(O)C(NC(=O)OC(C)(C)C)c4ccccc4)CC(O)(C(OC(=O)c4ccccc4)C21)C3(C)C (stereo unspecified),-14.7%,,
O=C1OCC(c2ccccc2)=C1Cc1ccccc1,-19.8%,,
CC(NC(=O)C(O)C(C)C)C(=O)NC1C(=O)N(C)CCc2ccccc21 (stereo unspecified),,inactive,
CC1(C)C=CN2C(=O)C3=CCCN3C(=O)[C@@H]2C[C@@]12Nc1ccccc1C2=O,-13.1% [at 27.8 µM],,
OC[C@H]1O[C@@H](Oc2ccccc2)[C@H](O)[C@@H](O)[C@@H]1O,-12.6%,,
CC(Oc1ccc2[nH]nc(/C=C/c3cnn(CCO)c3)c2c1)c1c(Cl)cncc1Cl (stereo unspecified),-12.6%,,
CS(=O)(=O)N1CCC(NC(=O)c2[nH]ncc2NC(=O)c2c(Cl)cccc2Cl)CC1,,inactive,
CCc1cnn2c(NCc3ccc[n+]([O-])c3)cc(N3CCCCC3CCO)nc12 (stereo unspecified),9.19%,,
CC1(C)CC[C@]2(C(=O)O[C@@H]3O[C@H](CO)[C@@H](O)[C@H](O)[C@H]3O)CC[C@]3(C)C(=CCC4[C@@]5(C)CC[C@H](O[C@@H]6O[C@H](C(=O)O)[C@@H](O)[C@H](O)[C@H]6O)[C@@](C)(CO)C5CC[C@]43C)C2C1 (stereo partly specified),0.874% [at 15.3 µM],,
CC(O)CO[C@@H]1O[C@H](CO)[C@@H](O)[C@H](O)[C@H]1O (stereo partly specified),-2.1%,,
C/C1=C\CC[C@H](C)CCO[C@@H]2O[C@H](CO[C@@H]3OC[C@](O)(COC1=O)[C@H]3O)[C@@H](O)[C@H](O)[C@H]2O,-4.79% [at 27.8 µM],,

# — PubChem BioAssay (NCATS)
